{"source": "PubChem BioAssay AID504832", "about": "(National Center for Advancing Translational Sciences (NCATS), 2011)", "note": "The campaign covered roughly 310,000 compounds. About 18,000 (5.8%) were called active. Not shown: some 22% with an inconclusive outcome. Only a selection was taken, and actives are over-represented in it overall. A number with no mark means an inactive call. Calls come from the whole dose curve; as a rule, active = well fitted inhibition curve with a large enough effect; inconclusive = small, poorly fitted or top-dose-only effect, or another doubt; inactive = no such curve, though single readings can be large or run the other way. % is set by controls: 0 for no effect and ±100 for the full control effect; potency is the fitted concentration of half-maximal effect."}
{"assay": "Primary qHTS for delayed death inhibitors of the malarial parasite plastid, 48 hour incubation", "settings": "P. falciparum luciferase growth in erythrocytes; series mostly up to 28.7 µM; activity change, negative = inhibition: at the top concentration", "method_in_brief": "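Erythrocytes infected with P. falciparum carrying an integrated firefly luciferase reporter (2% hematocrit, 0.1% parasitemia final) were exposed to compounds in RPMI 1640 with 0.5% Albumax at 37 C, 5% CO2. Growth inhibition was scored as reduced luminescence.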"}
{"smiles": "COc1ccc(/C=N/NC(=O)c2ccccc2)cc1OS(=O)(=O)c1ccccc1", "Potency": "9.28 µM (active)"}
{"smiles": "COc1ccc(C(=O)Nc2ccc(S(=O)(=O)NC(C)C)cc2)cc1", "activity change, negative = inhibition": "-6.62%"}
{"smiles": "CN1CCc2c(sc3c2c(NCc2ccco2)nc2nnnn23)C1", "activity change, negative = inhibition": "-0.28%"}
{"smiles": "Cc1cc(C)c2c(=O)[nH]c(SCC(=O)Nc3ccc(Br)cc3)nc2n1", "activity change, negative = inhibition": "21.1%"}
{"smiles": "C/C(=N/OC(=O)c1c(-c2c(F)cccc2Cl)noc1C)c1cnccn1", "activity change, negative = inhibition": "77.4%"}
{"smiles": "OC(COc1ccc(Br)cc1)CN1CCCC1", "note": "(stereo not drawn)", "activity change, negative = inhibition": "-3.26%"}
{"smiles": "Cc1[nH][nH]c(=O)c1C(c1ccc2c(c1)OCO2)c1c(C)[nH][nH]c1=O", "activity change, negative = inhibition": "0.59%"}
{"smiles": "COc1cc(C(=O)NNC(=O)CN2C(=O)NC3(CCCC3)C2=O)cc(OC)c1OC", "activity change, negative = inhibition": "-15%"}
{"smiles": "Cc1csc2nc(COC(=O)c3cccc(N(C)C)c3)cc(=O)n12", "activity change, negative = inhibition": "159%"}
{"smiles": "COc1ccc(N(C(=O)c2cccnc2)S(=O)(=O)c2ccc3c(c2)n(C)c(=O)n3C)cc1", "activity change, negative = inhibition": "2.95%"}
{"smiles": "CCCNC(=O)COc1coc(CN2CCN(Cc3ccccc3)CC2)cc1=O", "activity change, negative = inhibition": "6.97%"}
{"smiles": "Cc1onc(-c2c(F)cccc2Cl)c1C(=O)N(C)CC(=O)Nc1cccc(F)c1", "activity change, negative = inhibition": "-9.49%"}
{"smiles": "Cc1nn2c(c1-c1ccccc1)N=C(c1ccco1)CC2c1ccccc1", "note": "(stereo not drawn)", "Potency": "14.7 µM (active)"}
{"smiles": "CC(=O)N1CCSc2ccc(S(=O)(=O)N3CCC(C)CC3)cc21", "activity change, negative = inhibition": "1.61%"}
{"smiles": "O=C(Nc1ccc([N+](=O)[O-])cc1)OCCc1ccccn1", "activity change, negative = inhibition": "40.9%"}
{"smiles": "COCCNC(=O)CN(Cc1ccco1)C(=O)CCC(=O)Nc1nccs1", "activity change, negative = inhibition": "3.14%"}
{"smiles": "O=C(Nc1ccccc1N1CCN(C(=O)c2ccccc2)CC1)c1ccco1", "activity change, negative = inhibition": "-14%"}
{"smiles": "Cc1ccc(S(=O)(=O)N(C)c2ccc(OCC(=O)OCC(=O)N(CC#N)c3ccccc3)cc2)cc1", "activity change, negative = inhibition": "-18.1%"}
{"smiles": "C/C=N/N(c1ccccc1)c1ccccc1", "Potency": "10.4 µM (active)"}
{"smiles": "COc1ccccc1CN1CCN(C(=O)Cc2ccccc2)CC1", "activity change, negative = inhibition": "0.183%"}
{"smiles": "COC(=O)c1ccc(COC(=O)CNC(=O)c2cccc(OC)c2)o1", "activity change, negative = inhibition": "16.9%"}
{"smiles": "COc1cccc(NC(=O)c2cc(S(=O)(=O)N3CCc4ccccc43)cn2C)c1", "activity change, negative = inhibition": "23.7%"}
{"smiles": "CCc1ccc(-c2cc(C)no2)cc1S(=O)(=O)NCCc1ccc(S(N)(=O)=O)cc1", "activity change, negative = inhibition": "-28.2%"}
{"smiles": "c1ccc(C2CNCc3c2ccc2ccccc32)cc1", "note": "(stereo not drawn)", "Potency": "10.4 µM (active)"}
{"smiles": "Cn1c(C(=O)NCCCN2CCN(c3cccc(Cl)c3)CC2)cc2c(=O)n(C)c3ccccc3c21", "activity change, negative = inhibition": "-10.9%"}
{"smiles": "O=C(c1cc2cc(F)ccc2[nH]1)N1CCN(c2ccc(F)cc2)CC1", "activity change, negative = inhibition": "-3.15%"}
{"smiles": "C=C1CCC(N(O)c2cc(C)on2)C(=C)CCC2C1CC2(C)C", "note": "(stereo not drawn)", "Potency": "4.65 µM (active)"}
{"smiles": "CC(Sc1nn(-c2ccc(Cl)cc2)c(=S)s1)C(=O)NCC1CCCO1", "note": "(stereo not drawn)", "activity change, negative = inhibition": "18.6%"}
{"smiles": "CC(=O)Nc1ccc(NC(=O)CSc2nnnn2-c2ccccc2F)cc1", "activity change, negative = inhibition": "7.75%"}
{"smiles": "CC1CCN(C(=O)COC(=O)c2cc(=O)[nH]c3ccccc23)CC1", "activity change, negative = inhibition": "38.1%"}
{"smiles": "Cc1cccc(COc2ccccc2/C=N/Nc2ccc([N+](=O)[O-])cc2)c1", "activity change, negative = inhibition": "-89.6%"}
{"smiles": "CCc1nn(CCCC(=O)NCc2ccc(C)cc2)c(=O)c2cc3occc3n12", "activity change, negative = inhibition": "0%"}
{"smiles": "O=C(CN(C(=O)CCC(=O)Nc1nccs1)c1ccc(F)cc1)NCc1ccc2c(c1)OCO2", "activity change, negative = inhibition": "-25.3%"}
{"smiles": "COc1cccc(NC(=O)N2C3CCCC2CC(NC(C)=O)C3)c1", "note": "(stereo not drawn)", "activity change, negative = inhibition": "5.95%"}
{"smiles": "Cc1n[nH]c(=O)c2c(NC(=O)COC(=O)c3ncc(Cl)c(Cl)c3Cl)oc(C)c12", "activity change, negative = inhibition": "77.2%"}
{"smiles": "Cc1ccc(N(CC(=O)Nc2cccc(N(C)S(C)(=O)=O)c2)S(C)(=O)=O)cc1", "activity change, negative = inhibition": "8.82%"}
{"smiles": "CC(C)C(=O)NC(NC(=S)NC1CCS(=O)(=O)C1)C(Cl)(Cl)Cl", "note": "(stereo not drawn)", "Potency": "7.38 µM (active)"}
{"smiles": "CC(C)C(=O)Nc1c2c(nn1-c1ccccc1)CSC2", "activity change, negative = inhibition": "6.94%"}
{"smiles": "CCOc1ccc(N2CC(C(=O)NCc3ccccn3)CC2=O)cc1", "note": "(stereo not drawn)", "activity change, negative = inhibition": "-0.962%"}
{"smiles": "O=C(Nc1ccccc1N1CCCCC1)c1cccc(F)c1", "activity change, negative = inhibition": "-1.23%"}
{"smiles": "O=C(CSc1nnc(Nc2ccccc2F)s1)NC1CCCC1", "activity change, negative = inhibition": "-16.3%"}
{"smiles": "COc1ccc(C2=NOC(Cn3nc(C(=O)NCc4ccc5c(c4)OCO5)cc3-c3ccccc3)C2)cc1", "note": "(stereo not drawn)", "Potency": "9.28 µM (active)"}
{"smiles": "COc1ccc(C(CCNCc2ccccc2F)c2ccc(F)cc2)cc1", "note": "(stereo not drawn)", "Potency": "7.38 µM (active)"}
{"smiles": "COc1cc(C(=S)N2CCOCC2)cc(OC)c1OC(=O)c1ccc([N+](=O)[O-])cc1[N+](=O)[O-]", "activity change, negative = inhibition": "34.1%"}
{"smiles": "Cc1ccc(N(C(=O)c2ccc(CN3CCOCC3)o2)C(C(=O)NCCC(C)C)c2cccs2)c(C)c1", "note": "(stereo not drawn)", "Potency": "10.4 µM (active)"}
{"smiles": "Cc1ccc(C(=O)C(C)OC(=O)Cc2n[nH]c(=O)c3ccccc23)cc1C", "note": "(stereo not drawn)", "activity change, negative = inhibition": "9.11%"}
{"smiles": "O=C(O)CC(c1ccccc1F)N1Cc2ccccc2C1=O", "note": "(stereo not drawn)", "activity change, negative = inhibition": "16.6%"}
{"smiles": "COc1ccc(C(=O)O/N=C(\\N)Cc2ccc(Cl)cc2Cl)cc1OC", "Potency": "13.1 µM (active)"}
{"smiles": "Cc1nn(Cc2ccccc2)c(C)c1NS(=O)(=O)c1ccccc1", "activity change, negative = inhibition": "8.53%"}
{"smiles": "CCOCCCNC(=O)C1(O)c2cc(Br)ccc2NC(=O)N1c1ccc(C)c(C)c1", "note": "(stereo not drawn)", "activity change, negative = inhibition": "-7.48% [at 0.00184 µM]"}
{"smiles": "Nc1nonc1-n1nnc(C(=O)N/N=C/C2CCCCC2)c1-c1ccccc1", "activity change, negative = inhibition": "11.2%"}
{"smiles": "CCN(CC(=O)Nc1c(F)cccc1F)C(=O)c1ccc(S(=O)(=O)N2CCCCC2)cc1", "activity change, negative = inhibition": "-2.96%"}
{"smiles": "CCOc1cc(C2/C(=C(/O)c3ccc(S(=O)(=O)N4CCCCC4)cc3)C(=O)C(=O)N2CCOC)ccc1O", "note": "(stereo not drawn)", "activity change, negative = inhibition": "23.4%"}
